Here are results for 14 compounds from PubChem BioAssay (NCATS).

Several values for one entry are separate records, joined by “and”; a condition that tells them apart may be missing. Equal values may be shown once. Results filed as inconclusive are left out. Activity calls are given as the source filed them. Unless noted, calls follow the shape of the dose curve; as a rule, active = well fitted inhibition curve with a large enough effect; inconclusive = small, poorly fitted or top-dose-only effect; inactive = flat fitted curve, though single readings scatter.

Bile acid receptor (Homo sapiens), sequence (Q96RI1 whole entry, looked up): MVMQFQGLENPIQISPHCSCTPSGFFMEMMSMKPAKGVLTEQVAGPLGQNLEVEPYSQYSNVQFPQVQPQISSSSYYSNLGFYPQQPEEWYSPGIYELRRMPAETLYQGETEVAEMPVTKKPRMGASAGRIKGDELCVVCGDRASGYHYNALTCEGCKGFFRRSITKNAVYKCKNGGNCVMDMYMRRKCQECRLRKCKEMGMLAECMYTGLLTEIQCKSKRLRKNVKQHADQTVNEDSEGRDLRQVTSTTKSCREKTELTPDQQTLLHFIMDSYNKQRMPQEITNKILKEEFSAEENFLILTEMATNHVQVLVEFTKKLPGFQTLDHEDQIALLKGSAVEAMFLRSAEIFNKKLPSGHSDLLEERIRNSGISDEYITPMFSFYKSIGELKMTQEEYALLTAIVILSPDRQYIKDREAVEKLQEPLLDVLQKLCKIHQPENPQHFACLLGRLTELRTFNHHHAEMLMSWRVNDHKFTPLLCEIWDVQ
Estrogen receptor (Homo sapiens), sequence (P03372 whole entry, looked up): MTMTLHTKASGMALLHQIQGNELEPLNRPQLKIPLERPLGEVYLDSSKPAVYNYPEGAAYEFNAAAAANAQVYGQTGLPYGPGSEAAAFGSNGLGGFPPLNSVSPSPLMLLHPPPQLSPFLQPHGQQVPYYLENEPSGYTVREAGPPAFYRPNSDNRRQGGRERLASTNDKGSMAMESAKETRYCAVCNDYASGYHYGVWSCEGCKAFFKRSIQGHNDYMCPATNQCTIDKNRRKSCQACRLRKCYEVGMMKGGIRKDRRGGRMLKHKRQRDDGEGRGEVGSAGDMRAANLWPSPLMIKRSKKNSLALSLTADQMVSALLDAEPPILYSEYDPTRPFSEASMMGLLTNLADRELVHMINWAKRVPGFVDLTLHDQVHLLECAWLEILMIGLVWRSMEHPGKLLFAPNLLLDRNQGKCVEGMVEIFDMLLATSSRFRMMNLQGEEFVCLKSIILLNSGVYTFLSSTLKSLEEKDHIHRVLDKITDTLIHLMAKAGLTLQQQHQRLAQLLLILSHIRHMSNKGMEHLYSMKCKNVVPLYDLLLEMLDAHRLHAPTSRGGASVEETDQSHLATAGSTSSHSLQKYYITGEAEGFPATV

In the first assay the target is DNA dC->dU-editing enzyme APOBEC-3G (Homo sapiens) (UniProt Q9HC16). Description: qHTS for inhibitors of Vif-A3G interactions: Validation (AID 588379). Also: 0% is about no effect. As to conditions: Vif-A3G protein interaction assay; series mostly up to 46.1 µM. The gist of the method: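 HeLa cells stably expressing Vif and A3G-eYFP, 700 cells/well, incubated overnight at 37 deg C, then exposed to compound overnight at 37 deg C. Inhibition of Vif-mediated degradation read as increased yellow fluorescence (Ex 488/Em 500-530) by laser-scanning cytometry.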
DNA dC->dU-editing enzyme APOBEC-3G (Homo sapiens), sequence (Q9HC16 whole entry, looked up): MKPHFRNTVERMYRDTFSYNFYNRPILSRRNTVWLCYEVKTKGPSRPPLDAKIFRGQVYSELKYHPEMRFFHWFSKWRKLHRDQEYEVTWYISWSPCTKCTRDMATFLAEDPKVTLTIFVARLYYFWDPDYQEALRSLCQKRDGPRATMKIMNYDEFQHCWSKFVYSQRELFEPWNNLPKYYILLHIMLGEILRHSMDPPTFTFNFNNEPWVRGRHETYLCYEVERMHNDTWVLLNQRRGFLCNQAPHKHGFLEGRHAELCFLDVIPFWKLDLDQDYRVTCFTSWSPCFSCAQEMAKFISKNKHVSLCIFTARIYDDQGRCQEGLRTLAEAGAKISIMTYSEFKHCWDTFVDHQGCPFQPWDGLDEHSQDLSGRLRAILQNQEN
Background: qHTS replaces the single test concentration by a dilution series.
As for `O=C1NC(c2cccc([N+](=O)[O-])c2)=CCN1c1ccccc1O`, the compound was classed as inactive.

`COc1ccccc1N1CCN(CCN2C(=O)CC3(CCCC3)CC2=O)CC1`: the call was inactive.

`Clc1ccc2c(c1)N=C(N1CCNCC1)c1ccccc1N2`: the result was inactive.

Regarding `Nc1c[n+](N2CCOCC2)no1`, the compound was classed as inactive.

Regarding `NCC(=O)O`, the compound was called inactive.

`NC(N)=NCCCCN=C(N)N`: the outcome was inactive.

`COc1cc(C=O)ccc1O`: the outcome was inactive.

In the case of `Cn1cnc2c(NCc3ccccc3)nc(NCCO)nc21`, the compound was classed as inactive.

Regarding `CC(C)N(CCC(=O)c1ccc2ccccc2c1)Cc1ccccc1`, the call was inactive.

In the case of `C[C@@H](C1=C(CCN(C)C)Cc2ccccc21)c1ccccn1`, the result was inactive.

A further assay deals with Estrogen receptor (Homo sapiens) (UniProt P03372). Kind of assay: qHTS assay for small molecule antagonists of estrogen receptor alpha signaling (AID 588513; active = well fitted curve in the direction sought with a large enough effect in the signal ratio, with a control signal flat, not every such curve was filed as active; the % refers to the signal ratio; also: % is scaled to controls: 0 for no effect and ±100 for the full control effect). The conditions noted are these: ER-alpha-UAS-bla HEK293, beta-lactamase ratio, antagonist mode; series mostly up to 76.9 µM. The gist of the method:
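Antagonist mode: inhibition of 0.5 nM 17-beta-estradiol-driven beta-lactamase reporter in HEK 293 ER-alpha-UAS-bla cells, 18 h at 37C, CCF4 readout after 2 h at RT. Normalised to estradiol and DMSO; titration fitted to Hill.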
With `Nc1ccc(O)cc1`, the outcome was inactive.

Consider `CC(=O)OC/C=C(C)/C=C/C=C(C)/C=C/C1=C(C)CCCC1(C)C`, for which the outcome was inactive.

In the case of `COc1cc(C=O)ccc1O`, the outcome was inactive.

Take `CCCC(=O)c1cc(O)c(O)cc1O`: the result was inactive.

As to `CC(C)C(C)(C)C(C)(C)C(C)(C)S`, the outcome was inactive.

For another assay the target is unchanged. Description: qHTS assay for small molecule agonists of estrogen receptor alpha signaling (AID 588514; calls by dose curve;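 also: 0% = vehicle only and 100% = reference agonist; nearly all actives have a fitted effect of over 70% in size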). The conditions noted are these: ER-alpha-UAS-bla HEK293, beta-lactamase ratio, 18 h, percent of full estradiol response, vehicle zero; series mostly up to 76.8 µM. The method, boiled down: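 Cells were plated at 5000/well, incubated 4 hrs at 37 C, dosed with compound titration series, incubated 18 hrs at 37 C, loaded with CCF4 dye for 2 hrs at RT, then fluorescence was read.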
In the case of `CC(=O)OC/C=C(C)/C=C/C=C(C)/C=C/C1=C(C)CCCC1(C)C`, the result was inactive.

With `COc1cc(C=O)ccc1O`, the outcome was inactive.

`CCCC(=O)c1cc(O)c(O)cc1O`: the result was inactive.

For the compound `CC(C)C(C)(C)C(C)(C)C(C)(C)S`, the result was inactive.

Another assay addresses Bile acid receptor (Homo sapiens) (UniProt Q96RI1). Description: qHTS assay for small molecule antagonists of farnesoid X receptor signaling (AID 588526; calls by dose curve; also: % is scaled to controls: 0 for no effect and ±100 for the full control effect). As to conditions: HEK293T FXR-UAS-bla, beta-lactamase ratio, antagonist mode; series mostly up to 76.7 µM. The method, boiled down: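 Beta-lactamase reporter antagonist mode: HEK293T FXR-UAS-bla cells, titrated compound, CDCA stimulation, 16 h 37 C, CCF4 dye 2 h RT. Data normalized to CDCA 50 uM and DMSO; Hill-fit IC50.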
As for `Nc1ccc(O)cc1`, the outcome was inactive.

`COc1cc(C=O)ccc1O`: the result was inactive.

Consider `CCCC(=O)c1cc(O)c(O)cc1O`, for which the outcome was inactive.

Test system in another assay: not listed separately
Description: qHTS assay for small molecule antagonists of peroxisome proliferator-activated receptor delta signaling (AID 588535).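 Also: cells co-treated with a PPAR-delta agonist as stimulator during compound exposure.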 As to conditions: HEK293T PPARd-UAS-bla, beta-lactamase FRET ratio, 18 h; 460 nm channel. The gist of the method:
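HEK293T PPAR-delta-UAS-bla cells, 4000/well, 2% charcoal/dextran FBS; 5 h 37 C; cpd titration; 18 h 37 C; CCF4 2 h RT; FI 460/530 nm; Hill fit → IC50, efficacy.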
For the compound `CC(=O)OC/C=C(C)/C=C/C=C(C)/C=C/C1=C(C)CCCC1(C)C`, the max response was 34.7%.

Take `COc1cc(C=O)ccc1O`: the max response is -8.31% and -9.26%.

For `CCCC(=O)c1cc(O)c(O)cc1O`, the max response stood at 14.6%.

With `CC(C)C(C)(C)C(C)(C)C(C)(C)S`, the max response is 5.05% and 21.4%.
